# Data published in the supplement of paper PMC3484114.
# “And” between values parts separate entries of the source, which are not always exact repeats. Equal entries are not always repeated. ± gives the standard deviation.
# Tested on: OVCAR-3-derived ovarian cancer stem-like cells (spheroids)
# Test: cell growth relative to untreated control; higher = more growth (less inhibition)
# Settings: 2.29 µM; 96 h
# Outline: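 Viability of stem-like cells from OVCAR-3 spheroids was assessed with TOX8 resazurin fluorescence at ex 560/em 590 nm. The cells had been trypsin-dissociated, seeded at 50,000 cells/mL in stem cell medium in ultra-low attachment 96-well plates and preincubated 24 h, then treated with compounds at 2.29 uM for 96 h at 37°C, 5% CO2, in 4 replicate wells, with fluorescence read after 4 h. Results were converted to percent growth against untreated wells after blank subtraction and Grubbs outlier removal.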
row,SMILES,cell growth
1,C[C@H](CN1CC(=O)NC(=O)C1)N1CC(=O)NC(=O)C1,131 ± 20%
2,NC(N)=N/N=C(\c1ccc(Cl)cc1)C1CC1,200 ± 43%
3,CC(=O)SC(SC(C)=O)SC(C)=O,97.1 ± 26%
4,CCCCCCC1CC(=O)C1(Cl)Cl (stereo not given),104 ± 16%
5,O=C1/C(=C/c2cccs2)Oc2ccccc21,94 ± 12%
6,CCC(C#N)(c1ccccc1)N(CCc1ccccc1)C(=O)c1ccccc1 (stereo not given),129 ± 28%
7,CC1=C/C(=N\OCC(=O)O)CC(c2ccc(C(C)C)cc2)C1 (stereo not given),12.4 ± 5%
8,O=C1CCC(c2ccccc2)=NN1c1nc2ccccc2s1,39.3 ± 10%
9,O=C1c2ccccc2C(=O)c2c(NCCNCCO)ccc(O)c21,67.2 ± 44%
10,CCCCCC(CN1CCOCC1)C(=O)/C=C/c1ccccc1 (stereo not given),93 ± 29%
11,NC(=O)NO,107 ± 15%
12,O=C1C=CC(=O)c2c(O)c(N3CCN(CCOCCO)CC3)c(Br)c(O)c21,18 ± 6.4%
13,COc1cc(/C=C(\C)c2ccc3c(c2)OCO3)cc(OC)c1OC,162 ± 21%
14,O=C1C(=O)c2ccccc2C(O)=C1CC=C(Cl)Cl,92.3 ± 30%
15,CC1=NC(C(C)C)C(=O)O1 (stereo not given),122 ± 74%
16,N[C@@H](CSC(c1ccccc1)(c1ccccc1)c1ccccc1)C(=O)O,34.8 ± 6.7%
17,Cc1c(Cl)cccc1NC(=O)CC1Sc2ccccc2NC1=O (stereo not given),116 ± 8.3%
18,COc1ccccc1[S+]([O-])Nc1ccccc1 (stereo not given),117 ± 25%
19,C=C1C(=O)OCC2C(C(=O)O)=CC3C(C)C(C)=CC123 (stereo not given),76.4 ± 10%
20,CN(C)[C@H]1CCC2[C@@H]3CCC4C[C@@H](NC(=O)NC(Cc5ccccc5)c5nccs5)CC[C@]4(C)C3CC[C@@]21C (stereo not given in full),76.9 ± 20%
21,C/C(=N\NC(=S)N1CCC1)c1ccccn1,20.6 ± 4%
22,Cc1cc(-c2nc3ccccc3s2)ccc1N,73.6 ± 9%
23,S=C(Nc1ccccc1)N(/N=C/C=C/c1ccccc1)c1nnc(-c2ccccc2)c(-c2ccccc2)n1,132 ± 57%
24,CN(C)C[C@H]1CC[C@@H](CN(C)C)C1=O,93.8 ± 21%
25,[Mo],97% and 106%
